# An excerpt weighted towards active compounds, which were near 3.9% of everything screened.
# HT1080-NT tox – kills 2HG-producing HT-1080-NT fibrosarcoma cells; HT-1080-NT fibrosarcoma viability, CellTiter-Glo ATP luminescence, 48 h; Potency, µM (top dose mostly 46.1 µM), without a hit: at the highest dose activity, negative = less viability, usual class: cytotoxic; 360,000 tested, 1.6% active;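 note: NT is the 2HG producing partner of a matched IDH1 knockdown line; 0% = DMSO-treated cells and -100% = media-only wells without cells; nearly all actives have a fitted effect of over 55% in size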
#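 Read-out is CellTiter-Glo luminescence after 10 minutes at room temperature, following 48 hours' compound treatment of HT-1080-NT cells (750 cells/well, RPMI, 5% FBS, 37 degrees C).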
# HepG2 tox-1 – kills HepG2 cells in TGF-b inhibitor counter-screen; 410,000 tested, 0.76% active; Potency, µM (titrated, usually from 46.1 µM), without a hit: top-dose activity change, negative = cytotoxicity, hits mostly cytotoxic; HepG2 CAGA-GFP viability, ATP luminescence, 18 h; AID 588856
#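 HepG2 CAGA-GFP cells (1000/well, DMEM with 1% FBS) received compound, then TGF-beta at 500 pg/mL final, and were incubated 18 hours at 37 degrees C. Viability was read by CellTiter-Glo luminescence. Media-only wells were set as complete cell-killing and DMSO as no toxicity.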
# ATXN2 expr inh – reduces ATXN2 reporter expression in HEK-293 cells; Potency, µM (titrated, usually from 57 µM), inactives show top-dose activity change, negative = inhibition, usual class: inhibitors; AID 1745845; HEK-293 ATXN2-luciferase reporter, luminescence, 24 h; 360,000 tested, 0.72% active; note: % is set by controls: 0 for no effect and ±100 for the full control effect; nearly all actives have a fitted effect of over 55% in size
#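 qHTS (up to 57 uM final) was run with 24 h compound exposure of reporter cells at 37 °C. Each well was multiplexed: SteadyGlo luminescence measured ATXN2-luciferase expression after a fluorogenic Gly-Phe-AFC viability readout (25 uM final).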
# TGFb inhibitor – TGF-b pathway inhibition | Potency, µM (titrated, usually from 46.1 µM), for the others: at the highest dose activity, negative = inhibition, actives largely listed as inhibitors | HepG2 CAGA-GFP TGF-b/SMAD3 reporter, GFP fluorescence, 18 h; TGF-beta stimulated, 500 pg/mL final | 410,000 tested, 1.2% active | AID 588855; note: % is set by controls: 0 for no effect and ±100 for the full control effect; nearly all actives have a fitted effect of over 65% in size
#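 Per well, imaged GFP fluorescence of HEPG2 CAGA-GFP cells gives the signal; cells get compound, then TGF-beta (500 pg/mL final), 18 h at 37 degrees C; %Activity versus -TGF-beta and +DMSO controls.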
# S2 tox – cell viability loss in ATXN counter-screen. S2 cells (HEK-293 line with an ATXN2-luciferase reporter) viability, CellTiter-Fluor protease fluorescence, 24 h. Potency, µM (titrated, usually from 56.7 µM), usual class: cytotoxic. 400,000 tested, 0.49% active; note: nearly all actives have a fitted effect of over 40% in size
# HT1080 IDH1KD tx – HT-1080 IDH1 knockdown cell toxicity (counter line); AID 686971; Potency, µM (titrated, usually from 46.1 µM), for the others: top-dose activity, negative = toxicity, hits mostly cytotoxic; HT-1080 IDH1 knockdown viability, ATP luminescence, 48 h; 360,000 tested, 2% active;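 note: 0% = DMSO wells and -100% = cell-free medium wells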
#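 Knockdown cells (IDH1KD HT-1080) received compounds 2 h after plating at 750 cells/well and were kept 48 h at 37 °C in 5% FBS RPMI. A CellTiter-Glo luminescence read gave % activity for curve fitting.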
# TGFb confirm – confirmation of TGF-b signaling inhibitors in HepG2 reporter cells; 1,600 tested, 63% active; AID 720534; shares compounds with TGFb inhibitor; HepG2 CAGA-GFP TGF-b reporter, GFP fluorescence, 18 h; cells stimulated with TGF-beta, 500 pg/mL; Potency, µM (titrated, usually from 46.1 µM), for the others: at the highest dose activity, negative = inhibition, usual class: inhibitors; note: % is set by controls: 0 for no effect and ±100 for the full control effect; nearly all actives have a fitted effect of over 65% in size
# HepG2 tox-2 – HepG2 cytotoxicity, TGF-b inhibitor counterscreen; shares compounds with TGFb inhibitor; HepG2 CAGA-GFP viability, ATP luminescence, 18 h; cells stimulated with TGF-beta, 500 pg/mL; Potency, µM (titrated, usually from 46.1 µM), inactives show at the highest dose activity, negative = cytotoxicity, usual class: inhibitors; 1,600 tested, 27% active; note: % is set by controls: 0 for no effect and ±100 for the full control effect; nearly all actives have a fitted effect of over 70% in size
# CCL64 TGFb inh – blocks TGF-b signaling in CCL64 reporter cells | shares compounds with TGFb inhibitor | CCL64 CAGA-GFP reporter, TGF-b stimulated, GFP fluorescence, 18 h | Potency, µM (series often up to 46.1 µM), without a hit: at the highest dose activity, negative = inhibition, most hits filed as inhibitors | 1,600 tested, 41% active | AID 720536; note: nearly all actives have a fitted effect of over 65% in size
# COP TGFb inh – validation of TGF-b inhibitors in HepG2 COP promoter reporter. shares compounds with TGFb inhibitor. HepG2 COP-GFP TGF-b reporter, GFP fluorescence, 18 h; cells stimulated by added recombinant TGF-beta. Potency, µM (top dose mostly 46.1 µM), for the others: at the highest dose activity, negative = inhibition, hits mostly inhibitors. 1,600 tested, 3% active; note: nearly all actives have a fitted effect of over 70% in size
# Active calls of the source: *; i = inactive; u = inconclusive; x = not tested or not shown; [ ] = remark or other dose. Calls come from the whole dose curve; as a rule, active = well fitted curve in the direction sought with a large enough effect; inconclusive = small, poorly fitted or top-dose-only effect, or another doubt; inactive = no such curve, though single readings can be large; an effect the other way counts as inactive or inconclusive. Potency is the fitted concentration of half-maximal effect.
SMILES,HT1080-NT tox,HepG2 tox-1,ATXN2 expr inh,TGFb inhibitor,S2 tox,HT1080 IDH1KD tx,TGFb confirm,HepG2 tox-2,CCL64 TGFb inh,COP TGFb inh
Cc1ccc(NC(=O)c2nc(S(=O)(=O)Cc3ccccc3C)ncc2Cl)cc1C,u,16µM*,u,7.1µM*,u,16µM*,3.3µM*,10µM*,3.7µM*,u
CC(=O)OCCNc1cc(SCc2ccco2)c2nonc2c1[N+](=O)[O-],-12%,-58%,u,u,u,u,x,x,x,x
CCn1c(C(=O)N2CCCC(C(=O)NCCc3ccc(C)cc3)C2)cc2sccc21 (stereo unspecified),u,-26%,u,13µM*,u,u,u,-21%,-25%,-7%
Cc1ccc(CNc2nc(NCc3ccccc3)nc3ccsc23)c(C)c1,26µM*,-116%,u,5µM*,u,u,u,u,15µM*,u
O=C(NC1CC(=O)N(c2ccc(Cl)cc2)C1)C(=O)c1c[nH]c2ccccc12 (stereo unspecified),x,5%,x,u,x,x,x,x,x,x
N#Cc1cc2ccccc2nc1N,24%,0.28µM*,-11%,u,i,10%,x,x,x,x
CC1(C)Cc2ccccc2C2=NNC(=O)C2=N1,23µM*,-89%,u,3.2µM*,u,7.3µM*,4.6µM*,7.3µM*,u,12µM*
CCOC(=O)COC(=O)c1ccc(Oc2cc(C)nc(SC)n2)cc1,0%,0%,-18%,-26%,i,-1%,x,x,x,x
CN(c1ccc(F)cc1)S(=O)(=O)c1ccc(Cl)c(C(=O)Nc2ccc3c(c2)CCC3)c1,3%,1%,-10%,11µM*,i,-9%,u,-12%,-20%,-7%
COc1ccc(-c2c[n+]3c(n2-c2ccc(C)cc2)CCCCC3)cc1,u,-25%,u,u,u,u,x,x,x,x
CC(C)CCNC(=O)C(c1ccco1)N(Cc1cccs1)C(=O)Cn1nnc2ccccc21 (stereo unspecified),-1%,18%,3%,7.1µM*,i,5%,u,9%,u,1%
N#Cc1cc2c(nc1SCc1ccccc1)CCC2,-2%,-33%,-3%,-6%,i,-3%,x,x,x,x
CCCCCCCCCCCC(=O)[O][Sn]([CH2]CCC)([CH2]CCC)[O]C(=O)CCCCCCCCCCC,x,x,15%,x,i,x,x,x,x,x
COc1cc(C(=O)Oc2ccccc2/C=N/NC(=O)c2ccc(C)cc2)cc(OC)c1OC,u,-3%,-10%,13µM*,u,u,u,u,-28%,-7%
CSc1ccc(CCNC(=O)CCc2c(C)nc3c(-c4ccccc4)c(C)nn3c2C)cc1,x,-35%,-15%,u,i,x,x,x,x,x
O=C(NCCN1CCOCC1)c1ccc(Cl)c(S(=O)(=O)N2CCCCCC2)c1,0%,-35%,-10%,2.5µM*,i,-9%,u,-9%,-3%,1%
CC(=O)Nc1ncc(Cc2cc(Cl)ccc2Cl)s1,-10%,1%,x,u,i,-10%,u,2%,0%,17%
CC(C)c1c(C(=O)Nc2ccccc2)c(-c2ccccc2)c(-c2ccc(F)cc2)n1CC[C@H](O)C[C@@H](O)CC(=O)O,x,x,19%,x,x,x,x,x,x,x
COc1ccc(CCNc2ncnc3c2nnn3C)cc1,x,-30%,x,u,x,x,x,x,x,x
CC1=C(C(=O)N(C(C)C)C(C)C)CC(CC(=O)NCCc2ccccn2)C(=O)N1Cc1ccc(C(C)(C)C)cc1 (stereo unspecified),-15%,-68%,-20%,8.9µM*,u,-4%,-21%,-13%,u,11%
O=C1OCCN1C(=O)[C@H]1[C@H](c2ccc([N+](=O)[O-])cc2)C(c2cccc(Cl)c2)=NN1c1ccccc1,-25%,-8%,-2%,u,u,-18%,-27%,-18%,0%,-5%
CC1=C(C(=O)N(C(C)C)C(C)C)CC(CC(=O)NCc2cccc3ccccc23)C(=O)N1Cc1ccc(C(C)(C)C)cc1 (stereo unspecified),u,-8%,u,7.9µM*,u,u,16µM*,u,u,30%
Brc1cccc[n+]1CCCCCC[n+]1ccccc1Br,x,-25%,x,9%,x,x,x,x,x,x
C=C(C(=O)c1ccccc1)C(C)CC(=O)c1ccccc1 (stereo unspecified),-25%,-3%,u,13µM*,x,21µM*,4.6µM*,15µM*,15µM*,-43%
C=CCC[C@H](Cc1ccc(F)cc1)C(=O)OC[C@@H](Cc1c[nH]c2ccccc12)NC(=O)[C@H](CC=C)CC(=O)N(CCO)Cc1ccccc1,u,-19%,u,11µM*,20µM*,u,12µM*,u,18µM*,29%
COc1cc2nc(N(CCCN(C)C)C(=O)c3ccc(S(=O)(=O)N4CCc5ccccc5C4)cc3)sc2cc1OC,-1%,-62%,-7%,10%,i,-2%,x,x,x,x
CC1=Nc2ccccc2/C1=C\c1sc(Nc2ccc(C)cc2)nc1O,0.92µM*,-3%,-4%,11µM*,u,0.65µM*,5.2µM*,u,5.2µM*,17%
